# Results from PubChem BioAssay (NCATS).
# Values joined by “and” are separate entries in the source; they are usually repeats but may differ in a detail not shown here. Equal values may be shown once. Results filed as inconclusive are left out. Where a call stands in place of a potency, no number is given. Some structures have more than one record in an assay (separate samples or runs), and their calls can disagree. Active and inactive are the calls of the source. Unless noted, the call rests on the fitted dose curve; in most records, active means well fitted curve in the direction sought with a large enough effect; inconclusive means small, poorly fitted or top-dose-only effect, or another doubt; inactive means no such curve, though single readings can be large; an effect the other way counts as inactive or inconclusive.
# How the values were obtained:
# [1] = qHTS assay to identify small molecule inhibitors of chordoma cells - UCH-2 (AID 1259356); further: potency means the concentration at half of the fitted maximal effect
# [2] = P-glycoprotein substrates identified in KB-8-5-11 adenocarcinoma cell line, qHTS therapeutic library screen (AID 1346987); further: nearly all actives have a fitted effect of over 65% in size; further: potency means the concentration at half of the fitted maximal effect
# In short: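 Human cervical adenocarcinoma KB-8-5-11 cells, selected in colchicine to over-express P-gp and assayed without it, were exposed for 72 h to titrated compounds. An ATP-based luminescent viability signal gave AC50.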
# [3] = Natriuretic polypeptide receptor (hNpr1) antagonism - Pilot counterscreen GloSensor control cell line (AID 1347045; calls by dose curve; further: potency means the concentration at half of the fitted maximal effect)
# In short: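 The SNP-driven cGMP luminescence signal (50 uM, 20 min, room temperature) was measured in GloSensor HEK293 control cells. Compounds were tested as a LOPAC titration series and preincubated for 30-50 min.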
# [4] = P-glycoprotein substrates identified in KB-3-1 adenocarcinoma cell line, qHTS therapeutic library screen (AID 1346986); settings: KB-3-1 parental cells viability, CellTiter-Glo, 72 h; at 44.5 µM (top of the series); further: nearly all actives have a fitted effect of over 60% in size
# In short: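 Dose-response cytotoxicity, KB-3-1 vs P-gp-high KB-8-5-11, no colchicine in assay medium. Read: CellTiter-Glo at 72 h.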
structure (smiles),measurement,setting,value
Cc1nnc(NS(=O)(=O)c2ccc(N)cc2)s1,Potency,[1],inactive
CN(C)CCc1c[nH]c2ccc(C[C@H]3COC(=O)N3)cc12,Potency,[1],inactive
same,Potency,[2],inactive
Nc1nc(N)nc(-c2cc(Cl)ccc2Cl)n1,Potency,[1],inactive
same,Potency,[2],inactive
CCOC(=O)[C@H](CCc1ccccc1)N[C@H]1CS[C@H](c2cccs2)CN(CC(=O)O)C1=O,Potency,[1],inactive
same,Potency,[2],inactive
CS(=O)(=O)c1ccc([C@@H](O)[C@@H](CO)NC(=O)C(Cl)Cl)cc1,Potency,[1],inactive
same,Potency,[2],inactive
CC(=O)CC(c1ccccc1)c1c(O)c2ccccc2oc1=O (stereo not drawn),Potency,[1],inactive
same,Potency,[2],inactive
CN1CCN(c2c(F)cc3c(=O)c(C(=O)O)cn(CCF)c3c2F)CC1,Potency,[1],inactive
same,Potency,[2],inactive
CC(C)(C)NC(=O)[C@H]1CC[C@H]2[C@@H]3CC[C@H]4NC(=O)C=C[C@]4(C)[C@H]3CC[C@]12C,Potency,[1],inactive
same,Potency,[2],inactive
CCc1c2c(nc3ccc(OC(=O)N4CCC(N5CCCCC5)CC4)cc13)-c1cc3c(c(=O)n1C2)COC(=O)[C@]3(O)CC,Potency,[1],inactive
same,Potency,[2],inactive
CCc1cc(C(N)=S)ccn1,Potency,[1],inactive
same,Potency,[2],inactive
O=C(O)c1cc(=O)[nH]c(=O)[nH]1,Potency,[1],inactive
same,Potency,[2],inactive
C[C@@H]1C[C@H]2[C@@H]3CCC4=CC(=O)C=C[C@]4(C)[C@@]3(Cl)[C@@H](O)C[C@]2(C)[C@@]1(OC(=O)c1ccco1)C(=O)CCl,Potency,[1],inactive
same,Potency,[2],inactive
COc1ccccc1OCC(O)COC(N)=O (stereo not drawn),Potency,[1],inactive
same,Potency,[2],inactive
CCN[C@H]1C[C@H](C)S(=O)(=O)c2sc(S(N)(=O)=O)cc21,Potency,[1],inactive
same,Potency,[2],inactive
S=P(N1CC1)(N1CC1)N1CC1,Potency,[1],inactive
same,Potency,[2],inactive
COc1ccc2cc3[n+](cc2c1OC)CCc1cc2c(cc1-3)OCO2,Potency,[1],inactive
same,Potency,[2],inactive
COc1cccc(N(C)C(=S)Oc2ccc3c(c2)CCCC3)n1,Potency,[1],inactive
same,Potency,[2],inactive
COC(=O)Nc1nc2ccc(C(=O)c3ccccc3)cc2[nH]1,Potency,[1],inactive
same,Potency,[2],699 nM (active) and 2.96 µM (active)
CN(C)c1ccc(C(=C2C=CC(=[N+](C)C)C=C2)c2ccc(N(C)C)cc2)cc1,Potency,[1],7.3 µM (active)
same,Potency,[2],8.2 µM (active) and 1.48 µM (active)
O=P(O)(O)C(O)(Cc1cccnc1)P(=O)(O)O,Potency,[1],inactive
same,Potency,[2],inactive
CO[C@@H]1[C@@H](OC(N)=O)[C@@H](O)[C@H](Oc2ccc3c(O)c(NC(=O)c4ccc(O)c(CC=C(C)C)c4)c(=O)oc3c2C)OC1(C)C,Potency,[1],inactive
same,Potency,[2],inactive
NCCCC(O)(P(=O)(O)O)P(=O)(O)O,Potency,[1],inactive
same,Potency,[2],inactive
CCC(=O)O[C@]1(C(=O)CCl)[C@@H](C)C[C@H]2[C@@H]3CCC4=CC(=O)C=C[C@]4(C)[C@@]3(F)[C@@H](O)C[C@@]21C,Potency,[1],inactive
same,Potency,[2],inactive
CCOc1cc(N)c(Cl)cc1C(=O)NCC1CN(Cc2ccc(F)cc2)CCO1 (stereo not drawn),Potency,[1],inactive
same,Potency,[2],inactive
C[C@@H](CN1CC(=O)NC(=O)C1)N1CC(=O)NC(=O)C1,Potency,[1],inactive
same,Potency,[2],inactive and 18.7 µM (active)
C[C@]12C=CC(=O)C=C1CC[C@@H]1[C@@H]2C(=O)C[C@@]2(C)[C@H]1CC[C@]2(O)C(=O)CO,Potency,[1],inactive
same,Potency,[2],inactive
CNS(=O)(=O)Cc1ccc2[nH]cc(CCN(C)C)c2c1,Potency,[1],inactive
same,Potency,[2],inactive
CC(C)Cn1cnc2c(N)nc3ccccc3c21,Potency,[1],inactive
same,Potency,[2],inactive
CCCc1cc(C(N)=S)ccn1,Potency,[1],inactive
same,Potency,[2],inactive
CCn1cc(C(=O)O)c(=O)c2cc(F)c(N3CCNCC3)nc21,Potency,[1],inactive
same,Potency,[2],inactive
CC(C)NCC(O)c1ccc(NS(C)(=O)=O)cc1 (stereo not drawn),Potency,[1],inactive
same,Potency,[2],inactive
same,Potency,[3],inactive
CC[C@H](C)C(=O)O[C@H]1C[C@@H](C)C=C2C=C[C@H](C)[C@H](CC[C@@H]3C[C@@H](O)CC(=O)O3)[C@H]21,Potency,[1],inactive
same,Potency,[2],18.7 µM (active)
Oc1c(Cl)cc(Cl)c2cccnc12,Potency,[1],23.1 µM (active)
same,Potency,[2],1.46 µM (active)
COc1cc(NCc2ccc3nc(N)nc(N)c3c2C)cc(OC)c1OC,Potency,[1],inactive
same,Potency,[2],inactive and 5.8 µM (active)
CC(=O)Oc1ccccc1C(=O)Nc1ncc([N+](=O)[O-])s1,Potency,[1],inactive
same,Potency,[2],inactive and 13 µM (active)
N[C@@H](Cc1ccc(O)c(O)c1)C(=O)O,Potency,[1],inactive
same,Potency,[2],inactive
same,Potency,[3],inactive
CCCCCCNC(=O)n1cc(F)c(=O)[nH]c1=O,Potency,[1],inactive
same,Potency,[2],6.51 µM (active)
CCCN[C@H]1CCc2nc(N)sc2C1,Potency,[1],inactive
same,Potency,[2],inactive
NNC(=O)c1ccncc1,Potency,[2],inactive
NC(=O)c1ccc2[nH]ccc2c1,Potency,[2],inactive
same,Potency,[3],inactive
Cc1nnc(C(=O)NC(C)(C)c2nc(C(=O)NCc3ccc(F)cc3)c(O)c(=O)n2C)o1,Potency,[2],inactive
Nc1nc(=S)c2[nH]cnc2[nH]1,Potency,[2],5.8 µM (active) and 1.18 µM (active)
CCN1CCCC1CNC(=O)c1cc(S(N)(=O)=O)ccc1OC (stereo not drawn),outcome,[4],inactive
same,Potency,[2],inactive
same,Potency,[3],inactive
CC(=O)[C@H]1CC[C@H]2[C@@H]3CCC4=CC(=O)CC[C@]4(C)[C@H]3CC[C@]12C,Potency,[2],11.8 µM (active)
C1CCC(C(CC2CCCCN2)C2CCCCC2)CC1 (stereo not drawn),Potency,[2],5.17 µM (active) and 16.6 µM (active)
COc1cc2ncnc(Nc3cccc(Cl)c3)c2cc1OC,Potency,[2],8.33 µM (active) and 16.4 µM (active)
same,Potency,[3],inactive
O=C(O)CCn1c2c(c3ccccc31)C[C@H](NS(=O)(=O)c1ccc(F)cc1)CC2,outcome,[4],inactive
same,Potency,[2],inactive
O[C@@H](CNC[C@H](O)[C@H]1CCc2cc(F)ccc2O1)[C@@H]1CCc2cc(F)ccc2O1,Potency,[2],20.9 µM (active)
Cc1ccc(S(=O)(=O)N[C@@H](Cc2ccccc2)C(=O)CCl)cc1,Potency,[3],3.29 µM (active)
